The record followed here is PubChem BioAssay AID2625 (National Center for Advancing Translational Sciences (NCATS), 2010).

Structures are written as SMILES. Inconclusive results are not listed. A number with no mark means an inactive call. Calls follow the shape of the dose curve; as a rule, active = well fitted curve in the direction sought with a large enough effect; inconclusive = small, poorly fitted or top-dose-only effect, or effect the other way, or another doubt; inactive = no such curve, though single readings can be large or run the other way.

Pyruvate kinase PKLR (Homo sapiens), sequence (P30613 whole entry, looked up): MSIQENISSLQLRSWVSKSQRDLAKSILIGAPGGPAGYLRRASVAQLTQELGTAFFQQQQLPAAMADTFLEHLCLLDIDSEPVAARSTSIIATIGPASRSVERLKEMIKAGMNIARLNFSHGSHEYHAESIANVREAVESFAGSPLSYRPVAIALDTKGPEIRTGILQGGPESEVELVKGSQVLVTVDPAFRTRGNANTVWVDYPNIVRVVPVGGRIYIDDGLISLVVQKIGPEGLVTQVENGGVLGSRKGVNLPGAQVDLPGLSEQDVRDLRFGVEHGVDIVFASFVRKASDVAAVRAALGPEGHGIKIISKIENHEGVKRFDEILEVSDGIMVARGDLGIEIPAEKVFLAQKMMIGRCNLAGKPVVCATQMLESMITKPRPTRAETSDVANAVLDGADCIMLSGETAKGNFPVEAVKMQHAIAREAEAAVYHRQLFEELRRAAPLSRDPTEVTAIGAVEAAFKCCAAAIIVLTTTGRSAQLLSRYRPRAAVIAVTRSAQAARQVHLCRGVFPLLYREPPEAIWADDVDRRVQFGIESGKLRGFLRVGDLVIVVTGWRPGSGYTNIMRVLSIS

The test concerns the target Pyruvate kinase PKLR (Homo sapiens) (UniProt P30613). The test can be described thus: Secondary LDH Assay for Activators of Human Liver Pyruvate Kinase: for Probe SAR.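 Also: 0% = uninhibited enzyme rate and 100% = full activation by fructose bisphosphate.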 The settings on record: purified hPK-L, LDH-coupled NADH fluorescence kinetic; series mostly up to 58.2 µM; activity change, positive = activation: at the top concentration. From the text: NIH Chemical Genomics Center [NCGC]
Matthew G. Vander Heiden, M.D., Ph.D. [Harvard Medical School, 77 Avenue Louis Pasteur, Boston, MA 02115]
Human pyruvate kinase liver (hPK-L)enzyme was supplied as a highly purified (>95% pure) preparation from Harvard Medical School and a secondary assay was used to evaluate compounds. This assay couples the formation of pyruvate from hPK-R using lactate dehydrogenase (LDH) and NADH. The depletion of NADH is followed in a fluorescent-based kinetic assay that follows the formation of pyruvate to lactate, as catalyzed LDH. Pyruvate kinase substrates, PEP and ADP, were present in the assay at 0.1 mM and 4 mM respectively. In this kinetic assay initial rates were determined by following the fluorescence of NADH depletion.
NCGC Assay Protocol Summary:
Three uL of substrate mix (final concentration, 50 mM Tris-Cl pH 8.0, 200 mM KCl, 15 mM MgCl2, 0.1 mM PEP, 4.0 mM ADP, and 0.2 mM NADH) was dispensed into black-solid 1536 well plates. 23 nL of compounds were delivered by a pin tool and 1 uL of enzyme mix (final concentrations, 10 nM hPK-L and 1 uM of LDH) was added. Plates were immediately placed in ViewLux (Perkin Elmer) and NADH fluorescence was determined at 30 second exposure intervals for between 3 and 6 minutes. Data were normalized to the uninhibited and EC100 activation using known activators such as fructose-bis-phosphate.
Consider `Cc1c(Cl)cccc1NS(=O)(=O)c1cc2c(cc1F)NC(=O)CC2`, for which the “activity change, positive = activation” value is 2.22%.
In the case of `CC(=O)Nc1cccc(S(=O)(=O)Nc2ccc(C)c(C)c2)c1`, the “activity change, positive = activation” value is -6.88%.
For `COc1cccc(Cn2ncc3c4sc(S(C)=O)cc4n(C)c3c2=O)c1` (stereo not given), the “activity change, positive = activation” value is -7.39%.
In the case of `O=C1CCc2cc(S(=O)(=O)Nc3ccc4ncccc4c3)ccc2N1`, the “activity change, positive = activation” value is -11.1%.
As to `CNc1cccc(S(=O)(=O)N2CCN(S(=O)(=O)c3ccc4c(c3)OCCO4)CC2)c1`, the “activity change, positive = activation” value is -9.66%.
Take `COc1ccc(OC2=NS(=O)(=O)c3ccccc32)cc1`: the “activity change, positive = activation” value is -0.215%.
For `O=C1CCc2cc(S(=O)(=O)Nc3cccnc3)ccc2N1`, the “activity change, positive = activation” value is -14.8%.
For `Cc1ccc(NS(=O)(=O)c2cc3c(cc2-c2ccco2)NC(=O)CO3)cc1C`, the “activity change, positive = activation” value is 20.6%.
For `O=C1CCc2cc(S(=O)(=O)Nc3cccc(-c4ccccc4)c3)ccc2N1`, the “activity change, positive = activation” value was 5.18%.
On to `O=C1CCc2cc(Cl)c(S(=O)(=O)Nc3ccc(Cl)c(Cl)c3)cc2N1`, for which the “activity change, positive = activation” value was 19.4%.
In the case of `Cc1cc(NS(=O)(=O)c2ccc3c(c2)CCC(=O)N3)ccc1Cl`, the “activity change, positive = activation” value is -14.1%.
Regarding `O=S1(=O)N=C(Oc2ccccc2Cl)c2ccccc21`, the “activity change, positive = activation” value is 14.9%.
Consider `Cc1ccc(NS(=O)(=O)c2ccc3c(c2)CCC(=O)N3)cc1`, for which the “activity change, positive = activation” value was 10.1%.
For `O=C1CCc2cc(S(=O)(=O)Nc3ccc(F)cc3)ccc2N1`, the “activity change, positive = activation” value was -16%.
On to `Cc1ccc(NS(=O)(=O)c2cccc(C(=O)O)c2)cc1C`, for which the “activity change, positive = activation” value is 1.47%.
For the compound `CNc1cccc(S(=O)(=O)N2CCCN(S(=O)(=O)c3ccc4c(c3)OCCO4)CC2)c1`, the “activity change, positive = activation” value was 21.3%.
Under `Cc1ccc(NS(=O)(=O)c2ccc(N3CCCC3=O)cc2)cc1C` stands -2.32%.
Consider `CNc1cc2c(cc1S(=O)(=O)Nc1ccc(C)c(C)c1)CCC(=O)N2`, for which the “activity change, positive = activation” value was -7.54%.
On to `Cc1ccc(NS(=O)(=O)c2ccc3c(c2)NC(=O)CO3)cc1C`, for which the “activity change, positive = activation” value was 10.8%.
`O=C1c2ccccc2C(=O)N1C1CCCCC1`: the “activity change, positive = activation” value is -6.4%.
In the case of `Cc1cc(C)n2c(Nc3ccccc3)c(-c3ccc(C)o3)nc2n1`, the “activity change, positive = activation” value is -7.21%.
With `Cc1c(Cl)cccc1NS(=O)(=O)c1cc2c(cc1Cl)CCC(=O)N2`, the “activity change, positive = activation” value is 18.1%.
The figure for `Cc1ccc(C)c(OC2=NS(=O)(=O)c3ccccc32)c1` is -15%.
`Cc1cc(N2C(=O)c3ccccc3C2=O)no1`: the “activity change, positive = activation” value was -3.11%.
As for `O=C1CCc2cc(S(=O)(=O)Nc3ccccc3Cl)ccc2N1`, the “activity change, positive = activation” value was -18.1%.
Consider `Cc1ccc(NS(=O)(=O)c2ccc3c(c2)oc(=O)n3C)cc1C`, for which the “activity change, positive = activation” value was -4.95%.
For `Cc1ccc(NS(=O)(=O)c2cc3c(cc2Cl)CCC(=O)N3)cc1C`, the “activity change, positive = activation” value was -5.71%.
`Cc1ccc(NS(=O)(=O)c2cc3c(cc2N(C)C)CCC(=O)N3)cc1C`: the “activity change, positive = activation” value was -5.29%.
Consider `COc1ccccc1NS(=O)(=O)c1ccc2c(c1)CCC(=O)N2`, for which the “activity change, positive = activation” value is 3.29%.
As for `COc1ccc(N2C(=O)c3ccccc3C2=O)cc1`, the “activity change, positive = activation” value is -12%.
Take `Cc1ccc(NS(=O)(=O)c2cccc(F)c2)cc1C`: the “activity change, positive = activation” value was 0.953%.
For the compound `Cc1ccc(NS(=O)(=O)c2cccc(Cl)c2)cc1C`, the “activity change, positive = activation” value is -8.62%.
The figure for `Cc1cc(NS(=O)(=O)c2ccc3c(c2)CCC(=O)N3)ccc1F` is -2.89%.
Consider `Cc1ccc(NS(=O)(=O)c2cc3c(cc2Cl)NC(=O)CO3)cc1C`, for which the “activity change, positive = activation” value is 3.53%.
Under `O=C1CCc2cc(S(=O)(=O)Nc3cccc(B(O)O)c3)ccc2N1` stands -15.6%; under `COc1cc(F)c(S(=O)(=O)N2CCCN(S(=O)(=O)c3cccc(N)c3)CC2)c(F)c1`, 11.1%; under `O=C1CCc2cc(S(=O)(=O)Nc3ccccn3)ccc2N1`, -13.7%.
Take `Cc1ccc(NS(=O)(=O)c2ccc3c(c2)C(Cl)(Cl)C(=O)N3)cc1C`: the “activity change, positive = activation” value was -2.21%.
Regarding `O=C1c2ccccc2C(=O)N1c1cccc(O)c1`, the “activity change, positive = activation” value is -12.5%.
Consider `Cc1ccc(NS(=O)(=O)c2ccc3c(c2)CCC(=O)N3)cc1F`, for which the “activity change, positive = activation” value was -11.2%.
